# An excerpt weighted towards active compounds, which were near 4.1% of everything screened.
# MEKK3 PB1 HTS = modulators (inhibitors or enhancers) of MEK5 binding to human MEKK3 PB1 domain; Q99759; bead-based flow cytometry, Alexa488-MEK5 binding to MEKK3; actives lie on both sides; 0 = blocked by unlabeled MEK5, 100 = vehicle; binding response (% of control), % at 10 µM; hit rate 1.4% among 290,000; AID 1529;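 active = binding response more than 3 SD above or below the average of its plate-row segment, actives on both sides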;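 also: Alexa488 bead fluorescence after subtracting the streptavidin-only scavenger bead signal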
# SUMO Mot1 rescue = blocks SUMOylation pathway, rescuing yeast Mot1-301 growth; S. cerevisiae Mot1-301 growth rescue, ATP luminescence, 38.5C; percent above DMSO median, 100 means doubled; hit rate 1% among 320,000; growth rescue, % at 18.8 µM;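 active = every valid replicate shows activation above 250% relative to neutral control wells; inactive = the rest, any valid replicate at or below 250%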;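 also: OY570 slx delta 5 strain wells were the positive control but not used for scaling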
# CHT inh = human CHT choline transport inhibition | AID 488975 | CHT-expressing cells, membrane potential dye, choline response; active compounds read low | B-score at 10 µM | hit rate 0.86% among 310,000 | Q9GZV3;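 active = B-score over 3 SD under the library average, and starting fluorescence ratio not unusually high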;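 also: choline stimulus applied at its EC90 after an EC20 pre-addition; B-score computed on integrated fluorescence ratio after choline addition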
# Target sequence (Q9GZV3 whole entry, looked up): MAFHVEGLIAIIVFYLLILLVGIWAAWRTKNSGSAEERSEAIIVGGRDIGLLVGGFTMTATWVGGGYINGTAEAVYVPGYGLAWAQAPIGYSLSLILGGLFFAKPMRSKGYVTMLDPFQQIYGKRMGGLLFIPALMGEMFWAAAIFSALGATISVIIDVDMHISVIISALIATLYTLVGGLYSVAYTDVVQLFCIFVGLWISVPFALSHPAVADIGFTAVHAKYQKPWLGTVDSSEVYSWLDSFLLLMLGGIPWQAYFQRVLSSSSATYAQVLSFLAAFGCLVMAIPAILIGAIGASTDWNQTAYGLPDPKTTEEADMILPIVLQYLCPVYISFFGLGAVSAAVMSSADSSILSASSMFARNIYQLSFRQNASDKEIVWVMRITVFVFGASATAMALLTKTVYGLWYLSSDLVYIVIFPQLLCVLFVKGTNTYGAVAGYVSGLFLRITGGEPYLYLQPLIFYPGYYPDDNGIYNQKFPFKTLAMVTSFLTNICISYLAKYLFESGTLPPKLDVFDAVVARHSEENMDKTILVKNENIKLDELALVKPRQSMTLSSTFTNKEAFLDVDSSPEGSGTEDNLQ
# MEKK2 WT-MEK5 = raises or lowers MEK5 binding to wildtype human MEKK2 PB1 domain; binding response (% of control), % at 10 µM; hit rate 1.1% among 290,000; bead flow cytometry, Alexa488-MEK5 binding to MEKK2 WT; actives lie on both sides; AID 1531; Q9Y2U5; in the data active = binding response below about 67% or above about 130%
# MEKK2mut PB1 HTS = signal of MEK5 binding to mutant human MEKK2 PB1 domain | bead flow cytometry, Alexa488-MEK5 binding to MEKK2 mutant | percent response, % at 10 µM | hit rate 0.35% among 290,000 | AID 1530; in the data active = percent response above about 24%, passing the limit was not always enough
# CHT PAM = allosterically activates the human high affinity choline transporter; Q9GZV3; CHT-expressing cells, membrane potential dye, choline EC20; active compounds read high; LV-AA mutant CHT in HEK293 cells; B-score at 10 µM; hit rate 0.49% among 310,000;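 active = initial fluorescence not abnormally high and integrated response B-score, plate-corrected, over 3 SD above library mean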
# MEKK2wt confirm = raises or lowers MEK5 binding to wildtype human MEKK2, retest; shares compounds with MEKK3 PB1 HTS; bead flow cytometry, Alexa488-MEK5 binding to MEKK2 WT; actives lie on both sides; binding response (% of control), % at 10 µM; hit rate 2.4% among 5,900; AID 1892; in the data active = binding response below about 16% or above about 210%; inactive = in between
# MEKK2mut confirm = signal of MEK5 binding to mutant human MEKK2, retest; shares compounds with MEKK3 PB1 HTS; bead flow cytometry, Alexa488-MEK5 binding to MEKK2 mutant; percent response, % at 10 µM; hit rate 2% among 5,900; AID 1893; in the data active = percent response mostly above about 71%, no sharp cut-off; inactive = mostly below about 38%;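 also: higher means compound restores mutant binding toward wildtype level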
# MEKK3 confirm = confirmation of inhibitors of MEK5 binding to human MEKK3; shares compounds with MEKK3 PB1 HTS; hit rate 1.8% among 5,900; binding response (% of control), % at 10 µM; AID 1894; bead flow cytometry, Alexa488-MEK5 binding to MEKK3; active compounds read low;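 active = binding response below 72% of control, or above a set upper limit, though filed actives all read lower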;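 also: 100% = DMSO only wells and 0% = binding blocked by excess unlabeled MEK5; lower values mean stronger disruption of MEK5 binding to MEKK3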
# Numbers without * were called inactive; i = inactive; nt = no result given; [ ] = dose if it differs, or a comment.
SMILES,MEKK3 PB1 HTS,SUMO Mot1 rescue,CHT inh,MEKK2 WT-MEK5,MEKK2mut PB1 HTS,CHT PAM,MEKK2wt confirm,MEKK2mut confirm,MEKK3 confirm
Cc1ccc2nc(N(CCCN(C)C)C(=O)COc3ccc(Cl)cc3)sc2c1,109,-29,i,180*,44,i,149,25,100
N#Cc1ccc2ccn(CC(=O)NCc3ccco3)c2c1,114,0,i,139*,13,i,102,-4,99
COc1ccccc1-c1cc(-c2cc(Cl)ccc2O)n[nH]1,102,-5,i,100,2,i,nt,nt,nt
CN(C)CCCN(C(=O)CCOc1ccccc1)c1nc2c(F)cccc2s1,105,nt,nt,146*,41,nt,142,24,106
CN(C)CCNc1oc(COc2ccc(-c3ccccc3)cc2)nc1C#N,106,-4,i,150*,34,i,141,30,107
CC(CC(C)C(=O)N1CCOCCN(C(=O)C(C)CC(C)C(=O)O)CCOCC1)C(=O)O (centres undefined),78,29,i,80,-10,i,nt,nt,nt
CCN(CC)c1ccc(/C=C/C(=O)c2ccc(Br)cc2)cc1,111,-2,i,344*,431*,i,82,-40,87
Cc1cc(C)c2sc(N(CCCN(C)C)C(=O)COc3ccc(Cl)cc3)nc2c1,113,-26,i,246*,55*,i,192,50,104
Cc1ccc(C(=O)COC(=O)c2ccncc2)cc1[N+](=O)[O-],52*[inhibitor],8,i,81,-2,i,97,-5,102
Cc1ccc(S(=O)(=O)N2CCN(CC3CC4C=CC3C4)CC2)cc1 (centres undefined),100,39,i,96,1,i,nt,nt,nt
CC(=O)Nc1cc(C(=O)N(C)Cc2ccco2)ccc1Sc1ccc(Cl)cc1,142*,1,i,108,1,i,98,-3,102
CCOC(=O)Cc1csc(NC(=O)C(NC(=O)C2CCCCC2)C(C)C)n1 (centres undefined),99,9,i,96,-2,i,nt,nt,nt
N#C/C(=C\C=C\c1ccccc1[N+](=O)[O-])c1nc(-c2ccc3c(c2)OCO3)cs1,104,1,i,24*,30*,i,93,-4,96
CS/C(N)=N/N=C/c1c(O)ccc2ccccc12,133*,-2,i,133,29,i,100,-4,99
C#CCOCCOCCOCCNc1nc(N2CCOCC2)nc(N2CCN(C(=O)[C@H]([C@@H](C)CC)n3cc([C@@H](N)Cc4ccc(O)cc4)nn3)CC2)n1,104,1,i,114,5,i,nt,nt,nt
COc1ccc(C(=O)C2CCCN(C(=O)c3cccs3)C2)cc1F (centres undefined),109,nt,i,99,-4,i,nt,nt,nt
OC1CCCC1,nt,26,nt,nt,nt,nt,nt,nt,nt
c1ccc(N2CCN(c3nc4ccccc4[nH]3)CC2)nc1,74*[inhibitor],5,i,84,-4,i,94,-6,93
CCOC(=O)c1c(C)[nH]c(C(=O)COC(=O)c2ccco2)c1C,nt,14,nt,nt,nt,nt,nt,nt,nt
Cc1ccc(Cc2nnc3n(-c4ccccc4)nc(C(=O)c4ccccc4)n3c2=O)cc1,65*[inhibitor],-13,i,86,-2,i,96,1,98
O=c1[nH]c(N2CCOCC2)nc2c1CCCC2,99,-9,i,92,-1,i,nt,nt,nt
COc1ccc(Cn2c(-c3ccc(OC)cc3)nc3c(c(=O)c4ccccc4n3C)c2=O)cc1,102,nt,i,94,11,i,nt,nt,nt
Cc1cccc(NC(=O)CN2C(=O)N/C(=C\c3ccc(-c4cccc(C(=O)O)c4)o3)C2=O)c1,70*[inhibitor],37,i,52*[inhibitor],-31,i,105,8,109
COc1ccc(/C=C/c2cc(C(F)(F)F)on2)cc1,50*[inhibitor],433,i,57,-23,i,112,7,105
Cc1ccc(N(C(=O)c2snc(C(N)=O)c2N)C(C(=O)NC2CCCC2)c2ccco2)cc1 (centres undefined),100,nt,nt,95,-7,nt,nt,nt,nt
SMILES,MEKK3 PB1 HTS,SUMO Mot1 rescue,CHT inh,MEKK2 WT-MEK5,MEKK2mut PB1 HTS,CHT PAM,MEKK2wt confirm,MEKK2mut confirm,MEKK3 confirm
N#Cc1nc(COc2ccc(-c3ccccc3)cc2)oc1NCCCN1CCOCC1,107,181,i,140*,20,i,144,31,104
COc1ccc2nc(-c3ccc(F)cc3)sc2c1,106,18,i,106,4,i,nt,nt,nt
O=C(CSc1nnc(Cc2ccccc2)o1)N1CCCC1,93,305,i,93,-7,i,nt,nt,nt
N#Cc1nc(-c2ccccc2Cl)oc1N1CCOCC1,93,-30,i,97,-5,i,nt,nt,nt
CC(C)C(=O)NCC(c1ccc2c(c1)OCO2)N1CCOCC1 (centres undefined),102,-15,i,106,5,i,nt,nt,nt
COc1ccc(CCNC(=O)CSc2nc(O)c(C(C)C)c(=O)[nH]2)cc1OC,103,-14,i,100,0,i,nt,nt,nt
COC(=O)[C@]1(CC(C)C)N[C@H](c2ccc(SC3CCCCC3)c(OC)c2)[C@@H]2C(=O)N(C)C(=O)[C@@H]21,nt,-14,i,nt,nt,i,nt,nt,nt
Cc1ccc(CNC(=O)c2cn(C)c3ccc(S(=O)(=O)N4CCOCC4)cc3c2=O)cc1,98,9,i,103,2,i,nt,nt,nt
CN(CC(=O)Nc1ccc(Cl)cc1)CC(=O)Nc1ccc(F)c(F)c1F,131*,14,i,104,0,i,104,2,106
Cc1ccc(NC(=O)CN(C)C(=O)c2n[nH]c(=O)c3ccccc23)cc1,99,2,i,100,7,i,nt,nt,nt
